The record followed here is PubChem BioAssay (EPA / NIEHS).

Active and inactive are the calls of the source. Rule for the calls: active = hit-call score of the fitted dose curve at least 0.9, where 1 is the maximum; inactive = score below 0.9.

Read-out in this assay: ABC Transporter (ABCC2), ABCC2 (gene 1244)
The assay is described as follows: LTEA_HepaRG_ABCC2: Life Technologies and Expression Analysis (LTEA) Assay for ABC Transporter (ABCC2) using HepaRG (AID 2283464). Particulars: mRNA level, 48 h; actives raise or lower the signal. The protocol:
LTEA_HepaRG is a cell based, multiplexed-readout assay that uses HepaRG, a human liver cell line, with measurements taken at 48 hours after chemical dosing on a 96-well plate.LTEA_HepaRG_ABCC2 is one of 102 assay component(s) measured in the LTEA HepaRG cell culture assay. It is a marker of Steatosis/NR mediated transport.Data from the assay component LTEA_HepaRG_ABCC2 was analyzed into 1 endpoint. This assay endpoint, LTEA_HepaRG_ABCC2, was analyzed with bidirectional fitting relative to DMSO as the negative control and baseline of activity. Using a type of inducible reporter, measures of mRNA induction for gain or loss-of-signal activity can be used to understand regulation of transcription factor activity. To generalize the intended target to other relatable targets, this assay endpoint is annotated to the transporter intended target family, where the subfamily is ABC transporter.
A total of 1060 chemcials from the ToxCast library were tested in eight-point concentration-response experiments. Cell culture and cytotoxicity assays were conducted at Thermo Fisher Scientific's Custom Services facility (Madison, WI). A single lot of human HepaRG cells (Thermo Fisher Scientific, Frederick, MD) was used for the cell culture experiments. 96-well format collagen type I coated plates of human HepaRG cells were prepared using established methods. Briefly, cryopreserved HepaRG cells were thawed, plated at a density of approximately 100,000 cells/well in HepaRG Thaw, Plate, and General Purpose media (HPRG770, Thermo Fisher Scientific), and incubated for 48 hours. 0.5% DMSO was selected as vehicle control to balance the requisite need of DMSO in HepaRG cultures to maintain differentiation (for example, baseline metabolism, proportions of hepatocytes vs. cholangiocytes), while enabling further hepatic receptor pathway activation (for example, PXR and CAR) in response to chemical exposure. 48 hours after plating, the culture medium was replaced with HepaRG Serum-Free Incudtion Media. Cells were exposed to each test chemical in duplicate and maintained in CO2 incubators for another 48 hours. Chemical plates were thawed to room temperature and 200x concentrations of treatment groups were prepared. 8-point conentration-reponse curves were made with the highest exposure at 100 uM, followed by half-log dilutions, all in 0.5% DMSO. Each test plate contained variouse controls, induction positive controls (1mM phenobarbital), cytotoxicity positive controls ([…] aflatoxin B1), vehicle controls (0.5% DMSO), and total lysis controls (0.5% DMSO). Cell morphology images were taken using an Essen IncuCyte FLR automated microscope, with six 96-well plates imaged in about 24 minutes. Images were captured and exported and JPEG files. Spent culture media was transfered to black-well plates for the LDH assay, and remaining media was sorted at -80 C for later use. Cells were treated with RLT buffer and frozen until shipped for gene expression analysis. Total RNA was isolated from the cell suspension in 75 uL of Buffer RLT (Qiagen, Germantown, MD 20874) by Quintiles/Expression Analysis (Durham, NC) using a custom isolation procedure. Total RNA from each plate well was transferred to a preamplification plate. Fluidigm's 96.96 Dynamic ArrayTM (Fluidigm, Amsterdam, the Netherlands) technology was used for gene expression analyses by quantitative reverse transcription polymerase chain reaction (qRT-PCR, performed by Quintiles/Expression Analysis, Durham, NC)89. Standard TaqManTM Assays (Applied Biosystems/ThermoFisher Scientific, Foster City, CA) were used to assess the expression of 93 genes selected based on their selectivity and sensitivity to important hepatic receptors known to be modulated by environmental chemicals; importance in human hepatocyte functionality; and hepatotoxicity. […]
Turning to `Cc1ccc2ncccc2c1`, the compound was classed as inactive. Still for that read-out and setting: as for `CCCCN(CCCC)CCCC`, the entry is “inactive”; as for `Clc1cc(Cl)c(Cl)cc1Cl`, “inactive”.

Consider `CCCCCCCCCCC`, for which the call was inactive. Take `Cc1cc(NC(=O)C(=O)O)cc(C)c1Oc1ccc(O)c2c1CCC2`: the call was inactive. Same read-out and setting: as for `Cc1ccc(C)c(O)c1C`, the entry is “inactive”. As to `Cc1ccccc1Cl`, the call was inactive.

`CCc1c(C(=O)NN2CCCCC2)nn(-c2ccc(Cl)cc2Cl)c1-c1ccc(Br)cc1`: the concentration at half-maximal activity (AC50) (as a rule, the concentration at which the activity in the assay is half-maximal) is 68.6 µM (active).

Regarding `CCOC(=O)CCC(=O)OCC`, the call was inactive. Take `FC(F)(F)C(F)(F)C(F)(F)C(F)(F)C(F)(F)C(F)(F)CCI`: the result was inactive. Turning to `CC1(C)NC(=O)NC1=O`, the compound was called inactive. On to `CCCCc1ccc2c(n1)[C@@H](c1ccc(OC)cc1C[C@H](C)C(=O)O)[C@H](C(=O)O)[C@H]2c1ccc2c(c1)OCO2`, for which the compound was classed as inactive.

Consider `Cc1cc(=O)[nH]c(=S)[nH]1`, for which the compound was called inactive. For the compound `COc1cc(C=O)ccc1O`, the compound was called inactive. `CC(CO)OC(C)CO` (stereo not given) (tested in a mixture with another compound): the result was inactive. The same measure, in the same setting: the result for `COc1ccc2c(c1)c(CC(=O)O)c(C)n2C(=O)c1ccc(Cl)cc1` reads “inactive”; that for `CCCCCC(=O)O`, “inactive”; that for `CCCCCCCCCCCCCCCCCC(=O)O`, “inactive”.

Regarding `CN1CCN(Cc2cc(-c3ccc4[nH]c(=O)oc4c3)co2)[C@@H](c2ccc(F)cc2)C1`, the result was inactive. With `CCCCCCCC=O`, the compound was called inactive. Regarding `O=C(O)Cc1ccccc1Nc1c(Cl)cccc1Cl`, the half-maximal activity concentration (AC50) was 13 µM (active). Turning to `Nc1ccc(S(=O)(=O)c2ccc(N)cc2)cc1`, the outcome was inactive.

As for `CCCCCCCCCCCCCO`, the compound was classed as inactive. `CCOc1ccc2c(c1)C(C)=CC(C)(C)N2`: the compound was classed as inactive. With `O=c1[nH]cc(F)c(=O)[nH]1`, the call was inactive. In the case of `Cc1ccc(N(C)C)cc1`, the call was inactive. Still for that read-out and setting: as for `COCCOC[C@H](CC1(C(=O)NC2CCC(C(=O)O)CC2)CCCC1)C(=O)Oc1ccc2c(c1)CCC2` (stereo not given in full), the entry is “inactive”; as for `CCCCCCC(=O)OCC`, “inactive”. As to `CC(C)(C)c1cc(O)c(C(C)(C)C)cc1O`, the AC50 was 85.9 µM (active). Take `COc1ccc(S(=O)(=O)N2C(=O)[C@@](c3ccccc3OC)(N3C[C@H](O)C[C@H]3C(=O)N(C)C)c3cc(Cl)ccc32)c(OC)c1`: the AC50 was 31.4 µM (active).

With `CCCCC(CC)COC(=O)CC(C(=O)OCC(CC)CCCC)S(=O)(=O)O` (stereo not given), the AC50 was 89.2 µM (active).

As to `CCOC(=O)C(C)(C)Oc1ccc(Cl)cc1`, the result was inactive. As for `C[Si]1(C)O[Si](C)(C)O[Si](C)(C)O[Si](C)(C)O1`, the outcome was inactive. As to `Nc1nc(N)c2nc(CNc3ccc(C(=O)N[C@@H](CCC(=O)O)C(=O)O)cc3)cnc2n1`, the compound was called inactive. The same measure, in the same setting: the result for `CNC(=O)[C@H]1O[C@@H](n2cnc3c(NCc4cc(Cl)ccc4OCc4cc(C)no4)ncnc32)[C@H](O)[C@@H]1N` reads “inactive”.

Regarding `Nc1ccccc1N`, the AC50 was 71 µM (active). As to `CN1CCCC1=O`, the result was inactive.

As to `CN[C@H]1CC[C@@H](c2ccc(Cl)c(Cl)c2)c2ccc(S(N)(=O)=O)cc21`, the AC50 is 63.5 µM (active). Regarding `O=C(O)CCCCC(=O)O`, the result was inactive. In the case of `Cc1c(C(=O)O)c(O)cc2c1C(=O)c1c(O)c([C@@H]3O[C@H](CO)[C@@H](O)[C@H](O)[C@H]3O)c(O)c(O)c1C2=O`, the call was inactive.
